Screening results as filed in PubChem.
Rows were chosen to be rich in hits. Some 3.7% of all compounds tested hit in one or more screens of this group.
Nrf2 ARE act: qHTS of Nrf2 Activators | actives 0.31% (n = 410,000) | Potency, µM (doses to about 46.1 µM), without a hit: top-dose activation, usual class: activators | AREc32 ARE-luciferase reporter (MCF7-derived line), luminescence, 24 h; further: % of control where 0% means no effect; nearly all actives have a fitted effect of over 65% in size
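Each well held 1000 AREc32 cells, which were incubated with compound for 24 hr at 37 deg C after overnight attachment, and ARE reporter activity was quantified by firefly luciferase luminescence.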
A549 viability: Nrf2 qHTS screen for inhibitors: counterscreen for cytotoxicity; A549 ARE-Fluc cells, CellTiter-Fluor viability, 18-24 h; Potency, µM (titrated, usually from 46 µM), for inactives: at the highest dose activity change, negative = cytotoxicity, hits mostly inhibitors; actives 0.16% (n = 390,000); AID 504648, 2011; further: on the % scale 0 is the no-effect control and ±100 the full control effect
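Cytotoxicity counterscreen: CellTiter-Fluor fluorescence was measured in A549 ARE_Fluc cells after 18-24 h of compound exposure in a concentration series. The subsequent BugLite luminescent read reports ARE-luciferase activity.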
ELG1 repair inh: qHTS screen for small molecules that inhibit ELG1-dependent DNA repair in human embryonic kidney (HEK293T) cells expressing luciferase-tagged ELG1; Potency, µM (top dose mostly 46.1 µM), inactives show top-dose activity change, negative = inhibition, most hits filed as inhibitors; AID 504467, 2011; actives 2.3% (n = 330,000); HEK293T ELG1-luciferase reporter, luminescence, 16 h; DNA damage induced by 5-fluorouridine; further: on the % scale 0 is the no-effect control and ±100 the full control effect; nearly all actives have a fitted effect of over 55% in size
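Step one: seed 2,000 cells per well. Step two: pin-transfer compound or DMSO alongside 5-fluorouridine. Step three: incubate 16 hr, 37 °C, 5% CO2. Step four: add ONE-Glo, wait 30 min, read luminescence.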
Nrf2 inh: Nrf2 qHTS screen for inhibitors. A549 ARE-Fluc reporter, luciferase luminescence, 18-24 h. Potency, µM (titrated, usually from 46 µM), for the others: at the highest dose activity change, negative = inhibition, actives largely listed as inhibitors. actives 2.1% (n = 360,000). AID 504444, 2011; further: on the % scale 0 is the no-effect control and ±100 the full control effect; nearly all actives have a fitted effect of over 60% in size
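Two sequential reads on A549 ARE_Fluc cells exposed to compound for 18-24 h: a CellTiter-Fluor fluorescence read for viability, then a luciferase luminescence read for Nrf2/ARE activity.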
An asterisk follows results filed as active; [ ] = remark or other dose. The call rests on the fitted dose curve; in most records, active means well fitted curve in the direction sought with a large enough effect; inconclusive means small, poorly fitted or top-dose-only effect, or another doubt; inactive means no such curve, though single readings can be large; an effect the other way counts as inactive or inconclusive. Potency means the concentration at half of the fitted maximal effect.

Screening CN1OC[C@@H]2CN(S(=O)(=O)c3cccc(C(F)(F)F)c3)[C@H](c3ccc(N4CCCCC4)cc3)C[C@@H]21 returned Nrf2 ARE act -1%.
CC(=O)Oc1ccc(C(=O)Nc2cccc(C(=O)NC(C)(C)C)c2)cc1 was read as Nrf2 ARE act 2%, A549 viability 0%, ELG1 repair inh 20% and Nrf2 inh -26%.
Screening O=C(/C=C/c1cccc(F)c1)Nc1cc(S(=O)(=O)N2CCOCC2)ccc1N1CCCC1 returned Nrf2 ARE act 1%[9.22 µM], A549 viability 10%, ELG1 repair inh -11% and Nrf2 inh -7%.
Screening Cc1ccc(CNc2ncnc3onc(C)c23)cc1 returned Nrf2 ARE act -1%, A549 viability -2% and Nrf2 inh 8.2µM*.
Screening Cc1ccc(C(C)NC(=O)CSc2ccc(S(=O)(=O)N3CCOCC3)cn2)cc1C (configuration not stated) returned Nrf2 ARE act 2%, A549 viability 6%, ELG1 repair inh -1% and Nrf2 inh -7%.
Screening CC12CCC(=O)C=C1CCC1C2CCC2(C)C1CCC2(O)C(=O)CO (configuration not stated) returned Nrf2 ARE act 0%, A549 viability -15% and Nrf2 inh inconclusive.
CCC(C)(C)n1nnnc1CN1CCN(c2nc3cc(OC)ccc3cc2C#N)CC1 was read as Nrf2 ARE act 0%, A549 viability -14%, ELG1 repair inh inconclusive and Nrf2 inh 18µM*.
Screening CC1(C)Cc2c(cnn2-c2cccc(F)c2)C(NC(=O)CSc2ccccn2)C1 (configuration not stated) returned Nrf2 ARE act 4%, A549 viability -1%, ELG1 repair inh 1% and Nrf2 inh 1%.
For COc1cccc(C(=O)Nc2nc(-c3ccc(S(=O)(=O)N4CCOCC4)cc3)cs2)c1 the results were Nrf2 ARE act 0%, A549 viability -18%, ELG1 repair inh inconclusive and Nrf2 inh 13µM*.
Screening CC(C)CC(=O)Nc1ccc(C(=O)NNC(=S)NC(=O)C2CCCCC2)cc1 returned Nrf2 ARE act -1%, A549 viability 2%, ELG1 repair inh 3% and Nrf2 inh 8.2µM*.
Cc1c(S(=O)(=O)N2CCCCC2)c(=O)n(C)c(=O)n1C was read as Nrf2 ARE act 0%, A549 viability 0%, ELG1 repair inh 0% and Nrf2 inh 6%.
Screening Clc1cccc(Nc2nc(-c3ccncc3)nc3ccccc23)c1 returned Nrf2 ARE act 0%, A549 viability -14%, ELG1 repair inh 2.6µM* and Nrf2 inh inconclusive.
`Nc1c2c(nc3ccccc13)CSCC2` gave Nrf2 ARE act 0%, A549 viability -4% and Nrf2 inh -2%.
For O=C(Oc1ccccc1N1C(=O)C2CCCCC2C1=O)c1ccccc1 (configuration not stated) the results were Nrf2 ARE act -1%, A549 viability 1%, ELG1 repair inh 11% and Nrf2 inh -18%.
For COc1cccc(NC(=O)c2oc3ccccc3c2NC(=O)c2ccc(F)c(F)c2)c1 the results were Nrf2 ARE act 0%, A549 viability -1% and Nrf2 inh -6%.
For CCOC(=O)c1csc(COc2ccc(OC)cc2)n1 the results were Nrf2 ARE act -1%, A549 viability 1%, ELG1 repair inh inconclusive and Nrf2 inh inconclusive.
For Cc1cc(C)c2c(N)c(C(=O)c3cccc(Cl)c3)sc2n1 the results were Nrf2 ARE act inconclusive, A549 viability -15%, ELG1 repair inh 26µM* and Nrf2 inh 12%.
Screening CCOC(=O)c1ccc(NC(=O)CCc2nc(-c3ccccc3)no2)cc1 returned Nrf2 ARE act 1%, A549 viability -20%, ELG1 repair inh 26µM* and Nrf2 inh inconclusive.
`Cn1c(=O)c2nc(NCc3ccccc3)sc2n(C)c1=O` gave Nrf2 ARE act 2.5µM*, A549 viability -1% and Nrf2 inh inconclusive.
Screening Cc1ccc(-c2ccc(S(=O)(=O)Nc3cccnc3)cc2)cc1 returned Nrf2 ARE act 3%, A549 viability 0%, ELG1 repair inh -5% and Nrf2 inh 12µM*.
`CS(=O)(=O)N1CCc2cc(C(=O)Nc3ccc(C(F)(F)F)cc3)ccc21` gave Nrf2 ARE act 1%, A549 viability inconclusive and Nrf2 inh inconclusive.
`CCc1ccccc1NC(=S)NCCSc1ccc(Cl)cc1` gave Nrf2 ARE act 0%, A549 viability inconclusive, ELG1 repair inh inconclusive and Nrf2 inh 23µM*.
`COc1cc(C(=O)Nc2scc(-c3ccc(Br)cc3)c2C(=O)O)cc(OC)c1OC` gave Nrf2 ARE act -1%, A549 viability -16%, ELG1 repair inh 2% and Nrf2 inh 16µM*.
Screening CCOC(=O)C1(CCOc2ccccc2)CCN(Cc2cccc(OC)c2OC)CC1 returned Nrf2 ARE act 4%, A549 viability -12%, ELG1 repair inh 12µM* and Nrf2 inh inconclusive.
CCCc1cc(=O)n2[nH]cc(-c3ccc(Cl)cc3)c2n1 was read as Nrf2 ARE act 0%, A549 viability inconclusive, ELG1 repair inh inconclusive and Nrf2 inh 21µM*.
For CC(=O)c1ccc(NC(=O)COc2ccccc2-c2nc(-c3ccc(C)cc3)no2)cc1 the results were Nrf2 ARE act 6%, A549 viability -17% and Nrf2 inh 26µM*.
For COc1ccc(-c2cc(C(=O)Nc3cc(C)n(Cc4ccc(Cl)cc4)n3)no2)cc1OC the results were Nrf2 ARE act 0%, A549 viability -28%, ELG1 repair inh inconclusive and Nrf2 inh 4.1µM*.
COc1ccc(O)c(/C=N/NC(=O)c2ccc(OCc3cccc(Br)c3)cc2)c1 was read as Nrf2 ARE act 0%, A549 viability 20%, ELG1 repair inh 3.7µM* and Nrf2 inh -28%.
For COc1cc(S(=O)(=O)Nc2ccc3nc(C)sc3c2)ccc1NC(C)=O the results were Nrf2 ARE act 0%, A549 viability -2%, ELG1 repair inh -9% and Nrf2 inh inconclusive.
`COC(=O)c1sc2cccc(F)c2c1S(=O)(=O)NC(C)c1ccccc1` (configuration not stated) gave Nrf2 ARE act inconclusive, A549 viability -2% and Nrf2 inh -7%.
Cc1ccc(S(=O)(=O)N2CCCC(C(=O)N3CCCc4ccccc43)C2)cc1 (configuration not stated) was read as Nrf2 ARE act 3%, A549 viability -8%, ELG1 repair inh -11% and Nrf2 inh -29%.
Cc1ccc(NC(=S)N(C)C(c2ccccc2)c2ccccc2)cc1C was read as Nrf2 ARE act 1%, A549 viability 13%, ELG1 repair inh 13µM* and Nrf2 inh inconclusive.
For Cn1nc(C(F)(F)F)c2cc(C(=O)Nc3ccc(C(F)(F)F)cc3)sc21 the results were Nrf2 ARE act 0%, A549 viability inconclusive, ELG1 repair inh inconclusive and Nrf2 inh 23µM*.
CC1(c2nnnn2-c2ccc3c(c2)OCCO3)CCC(=O)N1Cc1cccnc1 (configuration not stated) was read as Nrf2 ARE act -1%.
